From PubChem BioAssay AID1259415 (National Center for Advancing Translational Sciences (NCATS), 2018) come the findings set out here.

Structures are written as SMILES. The whole screen tested about 410,000 compounds, of which about 18,000 (4.4%) were called active. Roughly 7% stayed inconclusive and do not appear here. The list comes from a sample in which actives are over-represented; it also holds similar structures and randomly drawn compounds. A number with no mark means an inactive call. Rule as the data show it: active = activity change below about -60%; inconclusive = no clear call, values can overlap the other calls; inactive = above about -39%.
% is scaled to controls: 0 for no effect and ±100 for the full control effect.

A short description of the test: qHTS Assay for inhibitors of the human cytomegalovirus (HCMV). The following applies: HFF cells, HCMV-luciferase reporter, 72 h; at 57.5 µM; active compounds read low. In a few lines: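 Compounds were evaluated in HFFs infected with an HCMV luciferase reporter virus (MOI 1 PFU/cell). Luciferase in lysates collected 72 h post infection served as the replication measure.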
For `CCC1OC(c2ccc([N+](=O)[O-])cc2)=Nc2ccccc21` (stereo unspecified), the activity change, negative = inhibition was 13.9%.

With `CCOc1cccc(C(=O)Nc2nnc(S(=O)(=O)N(C)c3ccc(C)cc3)s2)c1`, the activity change, negative = inhibition is -25.8%.

With `COc1cccc(-c2nnc(SCC(=O)N3CCC(C)CC3)o2)c1`, the activity change, negative = inhibition was -9.59%.

On to `CC1CC(C)CN(CC(=O)Nc2ccc(S(N)(=O)=O)cc2)C1` (stereo unspecified), for which the activity change, negative = inhibition was -88.1% (active).

`CC(Sc1oc(-c2ccco2)nc1S(=O)(=O)c1ccc(Br)cc1)c1ccccc1` (stereo unspecified): the activity change, negative = inhibition is 0.136%.

Consider `COc1ccc(-c2nc3ccccc3o2)cc1NC(=O)c1cc([N+](=O)[O-])ccc1N1CCOCC1`, for which the activity change, negative = inhibition was 17.1%.

`COc1ccccc1-c1nnc(SCC(N)=O)o1`: the activity change, negative = inhibition is 64.6%.

For the compound `COc1ccc(CNCCc2c[nH]c3ccccc23)cc1OC`, the activity change, negative = inhibition is 4.34%.

For `Cc1ccc(-n2c(SCC(=O)c3ccccc3)nc3c([nH]c4ccccc43)c2=O)cc1`, the activity change, negative = inhibition was 37%.

In the case of `NS(=O)(=O)c1ccc(CCNC(=O)COC(=O)COc2cccc(C(F)(F)F)c2)cc1`, the activity change, negative = inhibition is -3.4%.

On to `COc1ccc(NC(=O)Cn2cc(C(=O)c3ccncc3)c(=O)c3cc(C)ccc32)cc1Cl`, for which the activity change, negative = inhibition is -8.82%.

Regarding `CC1=C(c2ccc(C)cc2)S(=O)(=O)NC1=NCCCN1CCN(c2cc(C)ccc2C)CC1`, the activity change, negative = inhibition is -96.1% (active).

As for `CSc1ccc(C2C(C(=O)Nc3ccccc3)=C(C)Nc3nc4ccccc4n32)cc1` (stereo unspecified), the activity change, negative = inhibition is 8.38%.

For `COc1cc(OC)c(N(C)C(=O)c2cc3c(=O)oc4ccccc4c3s2)cc1Cl`, the activity change, negative = inhibition is -8.12%.

Take `CCOC(=O)c1ccc2c(c1)N(Cc1cccc(OC)c1)C(=O)c1ccccc1S2(=O)=O`: the activity change, negative = inhibition was 41.8%.

For `Cc1ccc(-c2cn3cc([N+](=O)[O-])ccc3n2)cc1`, the activity change, negative = inhibition is -89.1% (active).

Turning to `COc1cccc(/C=C2\Sc3ccc(C(=O)NCC4CCCO4)cc3N(C)C2=O)c1` (stereo unspecified), the activity change, negative = inhibition is -14.4%.

For the compound `CCC(=O)N1CCN(c2ccccc2NC(=O)COc2cccc(C)c2C)CC1`, the activity change, negative = inhibition is -63.8% (active).

Take `Cc1ccc(-c2nc3ccccn3c2Nc2c(C)cccc2C)o1`: the activity change, negative = inhibition was -20.4%.

As to `COc1ccc(Cc2nnc(SC)[nH]c2=O)cc1`, the activity change, negative = inhibition was -30.1%.

Regarding `COc1ccc(CCNC(=O)CCCCn2c(=O)c3ccccc3n(Cc3ccccc3)c2=O)cc1OC`, the activity change, negative = inhibition is -9.1%.

Consider `COc1ccc(C(=O)COC(=O)CCCC(=O)Nc2cc(C(F)(F)F)ccc2Cl)cc1`, for which the activity change, negative = inhibition is -1.47%.

For the compound `CC1CCCC(C)N1C(=O)CN1CCN(c2nc(-c3ccc(F)cc3)cs2)CC1` (stereo unspecified), the activity change, negative = inhibition is -63.2% (active).

In the case of `Cc1nn(-c2ccc(N3CCCCC3)nn2)c(C)c1CCC(=O)NCc1ccc(F)cc1`, the activity change, negative = inhibition was -11.9%.

For `Cc1[nH]c2ccccc2c1C(=O)C(=O)NCc1nnnn1-c1cccc(F)c1`, the activity change, negative = inhibition was -19%.

With `Cn1c(N)c(C(=O)COC(=O)c2cnc(Cl)c(Cl)c2)c(=O)n(C)c1=O`, the activity change, negative = inhibition was -99.9% (active).
